From PubChem BioAssay
Hits are enriched below; roughly 7.3% of the tested compounds scored in any of these assays.
Tau fluor counter: counter-screen for tau fibril formation inhibitors; tau K18 P301L Alexa594 fluorescence, heparin fibrillization; Potency, µM (top dose mostly 57.7 µM); 280,000 tested, 0.93% active; AID 1463; also: nearly all actives have a fitted effect of over 55% in size
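Human tau K18 P301L (15 uM unlabeled, 0.24 uM Alexa 594-labeled) in 100 mM sodium acetate pH 7 with 20 uM heparin, 6 hr at 37 C. ThT 30 uM added, 1 hr ambient; Alexa 594 FP and total fluorescence read at 555/632 nm.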
Tau FP inhib: inhibitors of human tau fibril formation. K18 P301L tau heparin fibrillization, Alexa594 FP, 6 h. Potency, µM (top dose mostly 57.7 µM), actives largely listed as inhibitors. 280,000 tested, 0.39% active. AID 1468; also: nearly all actives have a fitted effect of over 55% in size
Target sequence (P10636 561-689 P618L limits assumed): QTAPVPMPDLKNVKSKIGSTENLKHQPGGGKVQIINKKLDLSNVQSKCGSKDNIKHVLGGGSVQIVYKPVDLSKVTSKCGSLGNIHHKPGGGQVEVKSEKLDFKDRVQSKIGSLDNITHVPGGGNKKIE
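Heparin (20 uM) drove fibril formation of recombinant tau K18 P301L, 15 uM unlabeled with 0.24 uM Alexa 594 label, for 6 hr at 37 C in 100 mM sodium acetate pH 7. Fluorescence polarization (555/632 nm) read 1 hr after 30 uM ThT.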
VP16 counter: Gal4-VP16 reporter inhibition counter-screen; Drosophila S2 Gal4-VP16 UAS-luciferase, luminescence, 20 h; Potency, µM (series often up to 53.6 µM), most hits filed as inhibitors; 310,000 tested, 3.5% active; AID 2546;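 also: Gal4-VP16 expression switched on by copper sulfate through the metallothionein promoter; nearly all actives have a fitted effect of over 50% in size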
Tau fibril ThT: inhibitors of human tau fibril formation, thioflavin T binding | P10636 | recombinant tau K18 P301L (four-repeat tau fragment), heparin-induced fibrillization, ThT fluorescence | Potency, µM (titrated, usually from 57.4 µM), usual class: inhibitors | 270,000 tested, 2.1% active | AID 1460; also: nearly all actives have a fitted effect of over 55% in size
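Aggregation was driven by heparin (20 uM final) acting on recombinant tau […] bearing P301L in 100 mM sodium acetate pH 7; fibrils were detected with Thioflavin T.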
RORg inh: blocks mouse ROR gamma transcriptional activity. Drosophila S2 Gal4-RORgamma UAS-luciferase reporter, 20 h. Potency, µM (highest dose often 53.6 µM), hits mostly inhibitors. 310,000 tested, 5.4% active. AID 2551; also: nearly all actives have a fitted effect of over 60% in size
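ROR gamma transcriptional activity was tracked as Gal4-UAS luciferase output in stably transfected Drosophila Schneider cells, with compound added 1 hr before 700 uM copper sulfate induction and a 20 hr ambient-temperature incubation.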
Hits are given with their value; [ ] = dose if it differs, or a comment. Calls follow the shape of the dose curve; as a rule, active = well fitted curve in the direction sought with a large enough effect; inconclusive = small, poorly fitted or top-dose-only effect, or another doubt; inactive = no such curve, though single readings can be large; an effect the other way counts as inactive or inconclusive.

What do the screens show for `COc1cc(-c2cc(OC)c3c(C)oc(C)c3c(=O)c2)ccc1OC(=O)c1ccccc1F`?
Tau fluor counter: inactive; Tau FP inhib: inactive; Tau fibril ThT: inconclusive

Results for CC1=Nc2cccc3cccc(c23)N1 ?
Tau fluor counter: inconclusive; Tau FP inhib: inconclusive; VP16 counter: inactive; Tau fibril ThT: 22µM; RORg inh: 13µM

Results for CCNC(=O)CC1SC(=Nc2cccc3ccccc23)N(C)C1=O (configuration not stated) ?
Tau fluor counter: inactive; Tau FP inhib: inactive; VP16 counter: inactive; Tau fibril ThT: inactive; RORg inh: inconclusive

How did CNC(=S)NCCc1ccc(OC)cc1 do in these assays?
Tau fluor counter: inactive; Tau FP inhib: inactive; VP16 counter: inactive; Tau fibril ThT: inactive; RORg inh: inconclusive

What do the screens show for `O=C(CSc1nc2c([nH]c3ccccc32)c(=O)n1-c1ccc(Cl)cc1)N1CCc2ccccc21`?
Tau fluor counter: inactive; Tau FP inhib: inactive; Tau fibril ThT: inactive

How did N/C(=N\OC(=O)c1ccc(Br)o1)c1ccccn1 do in these assays?
Tau fluor counter: inactive; Tau FP inhib: inactive; VP16 counter: inactive; Tau fibril ThT: inactive; RORg inh: 11µM

Results for CC(=O)N1CCN(c2ccc(NC(=O)/C=C/c3ccccc3)cc2)CC1 ?
Tau fluor counter: inactive; Tau FP inhib: inactive; VP16 counter: inactive; Tau fibril ThT: 2.5µM; RORg inh: inactive

Results for Cc1ccc(Cl)cc1NC(=S)N/N=C/c1cccc2ccccc12 ?
Tau fluor counter: inconclusive; Tau FP inhib: inactive; VP16 counter: 2.51µM; Tau fibril ThT: inconclusive; RORg inh: 0.794µM

How did CC1CCN(S(=O)(=O)c2ccc3nc(Nc4ccc(C#N)cc4)ccc3c2)CC1 do in these assays?
Tau fluor counter: inconclusive; Tau FP inhib: 14µM; Tau fibril ThT: inconclusive

How did CCC12C=C(/C=C/c3ccccc3)C(CC)(C1)C(c1ccccc1)CC2=O (configuration not stated) do in these assays?
Tau fluor counter: inactive[11.6 µM]; Tau FP inhib: inactive[11.6 µM]; VP16 counter: inactive[10 µM]; Tau fibril ThT: inactive[11.5 µM]; RORg inh: inactive[10 µM]

Results for CCSc1ncc(/C=N/Nc2ccc(Cl)cc2)n1C ?
Tau fluor counter: 6.3µM[quencher]; Tau FP inhib: inactive; VP16 counter: inactive; Tau fibril ThT: 7.9µM; RORg inh: inactive

Results for S=C(NCc1ccc(Cl)cc1)NN1CCOCC1 ?
Tau fluor counter: inactive; Tau FP inhib: inactive; VP16 counter: inconclusive; Tau fibril ThT: inactive; RORg inh: 10µM

How did CCOc1ccc(C(=O)O/N=C(\N)c2ccccn2)cc1 do in these assays?
VP16 counter: 10µM; RORg inh: 4.5µM

Results for CCOC(=O)c1c(NC(=O)/C(C#N)=C/c2ccc(OC)cc2)sc2c1CCC2 ?
Tau fluor counter: inactive; Tau FP inhib: inactive; Tau fibril ThT: inactive

How did CC1=CC(=C(C#N)c2nc3ccccc3s2)C=C(C)N1c1ccc(F)cc1 do in these assays?
Tau fluor counter: inconclusive; Tau FP inhib: inactive; VP16 counter: inactive; Tau fibril ThT: inactive; RORg inh: inconclusive

What do the screens show for `c1ccc(-c2cn3nc4c(nc3n2)CCCC4)cc1`?
Tau fluor counter: inconclusive; Tau FP inhib: inconclusive; VP16 counter: inconclusive; Tau fibril ThT: inconclusive; RORg inh: 5.01µM

What do the screens show for `COCCNc1cc(-c2ccccc2C)ncn1`?
VP16 counter: inactive; RORg inh: inactive

What do the screens show for `O=C(c1cnccn1)N1CCC2(CCN(Cc3nccs3)CC2)CC1`?
VP16 counter: inactive; RORg inh: inactive

How did CCN(c1ccccc1)S(=O)(=O)c1nnc(NC(=O)c2ccccc2OC)s1 do in these assays?
Tau fluor counter: inactive; Tau FP inhib: inactive; VP16 counter: inactive; Tau fibril ThT: 3.2µM; RORg inh: inactive

How did CC1=NN(C(=S)Nc2ccccc2)C(c2ccccc2)C1 (configuration not stated) do in these assays?
Tau fluor counter: inactive; Tau FP inhib: inactive; VP16 counter: inconclusive; Tau fibril ThT: inactive; RORg inh: 12.6µM

What do the screens show for `O=C(CCc1ccccc1)NNC(=S)NCc1ccc(Cl)cc1`?
VP16 counter: inconclusive; RORg inh: 1.12µM

Results for O=C(CCc1ccc(O)c(O)c1)NNC(=S)Nc1ccc(Br)cc1Cl ?
Tau fluor counter: inactive; Tau FP inhib: inactive; VP16 counter: inconclusive; Tau fibril ThT: inconclusive; RORg inh: 11µM

How did COc1ccc(NC(=O)c2cc3c(-c4ccc(OC)c(OC)c4)nn(C)c3s2)cc1OC do in these assays?
Tau fluor counter: 3.55µM[quencher]; Tau FP inhib: inactive; VP16 counter: inactive; Tau fibril ThT: inconclusive; RORg inh: inactive

What do the screens show for `O=C(/C=C/c1ccc(F)cc1)NC(=S)N1CCCCC1c1cccnc1` (configuration not stated)?
Tau fluor counter: inactive; Tau FP inhib: inactive; VP16 counter: inconclusive; Tau fibril ThT: inconclusive; RORg inh: 5µM
